Bioassay records from PubChem BioAssay.
LMP1 NFkB inh = Epstein-Barr LMP1 NF-kappaB reporter inhibition; LMP1-induced NF-kappaB luciferase reporter cells, luminescence; inhibition, % at 12.5 µM; 350,000 tested, 0.69% active; AID 504558; in the data active = inhibition above about 41%; inconclusive = no clear call, values can overlap the other calls
MITF act = MITF TRPM1 promoter activation in melanoma cells; SK-MEL-5 TRPM1-promoter luciferase, 24 h; % of positive control, neutral wells = 0; activation, % at 12.5 µM; 300,000 tested, 0.75% active; AID 588334;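 active = mean activation of at least 80% with every replicate also reaching 80%; inconclusive = mean reaches 80% but some replicate falls short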
LGR2 antag = Drosophila LGR2 receptor signaling inhibition | inhibition, % at 9.99 µM | HEK293 LGR2, CRE-luciferase, bursicon-stimulated, 4 h | 380,000 tested, 0.35% active | AID 720647;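 active = drop in luminescence signal, shown as inhibition above about 50% in the replicate tests, limit read from the data, passing the limit was not always enough; inconclusive = probably only some replicates passing the limit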;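 note: agonist challenge used bursicon conditioned medium at about half maximal strength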
TRPM1 prom inh = reduces MITF-dependent TRPM1 promoter luciferase signal; 330,000 tested, 0.83% active; AID 488899; SK-MEL-5 TRPM1 promoter luciferase, 24 h; inhibition, % at 12.5 µM;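 active = mean inhibition across replicates of 60% or more, whatever share of single replicates reaches that level; inconclusive = some that reach 60%, reason not given; inactive = mean inhibition across replicates below 60%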
TWEAK Fn14 block = inhibitors of TWEAK-Fn14 interaction signaling; TWEAK-stimulated Fn14 reporter cells, luciferase luminescence, 8 h; inhibition, % at 10 µM; 360,000 tested, 2% active; in the data active = inhibition above about 50%
TROY NFkB inh = TROY signaling inhibition. Q293 LMP1-TROYcd NF-kB luciferase reporter, 4 h. inhibition, % at 10 µM. 360,000 tested, 0.98% active;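 active = compounds whose plate-normalised and pattern-corrected inhibition of the luciferase reporter signal at the single screening dose is 50% or more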
Large screens that a line does not name were inactive. Compounds with a hit are over-represented: about 3% of the library has one in this group of screens.

Cc1cc(C)c(-c2c(O)c3cccc4c3n(c2=O)CCC4)c(C)c1	TWEAK Fn14 block 56 (no result: LGR2 antag)
CCCOc1ccc(C(=O)C(CN2CCCC2)c2ccccc2)cc1 (stereo not given)	TRPM1 prom inh 77
COC(=O)c1ccc(COc2ccc(C(C)(C)C)cc2)o1	none
CCN(CC)S(=O)(=O)c1cc([N+](=O)[O-])ccc1NNC(=O)Nc1ccc(Cl)c(Cl)c1	LMP1 NFkB inh 46, TWEAK Fn14 block 59, TROY NFkB inh 54 (no result: LGR2 antag)
O=S(=O)(c1ccccc1)c1cc(O)ccc1O	none
O=C(CC(c1ccccc1)c1ccccc1)Nc1ccc2c(c1)OCCO2	TWEAK Fn14 block 52.3 (no result: LGR2 antag)
CC(=O)Nc1ccc(Sc2ccc([N+](=O)[O-])o2)cc1	TRPM1 prom inh 94.6, TWEAK Fn14 block 94.9
CN(C)CCNC(=O)c1cccc2ccc(-c3ccc(-c4ccccc4)cc3)nc12	TRPM1 prom inh 70.5 (no result: MITF act)
Cc1ccc(/C(N)=N/OC(=O)c2ccco2)cc1	none (no result: MITF act, LGR2 antag)
O=C(c1ccc(Cl)cc1)C(CN1CCCC1)c1ccccc1 (stereo not given)	LMP1 NFkB inh 46, TRPM1 prom inh 77, TWEAK Fn14 block 58 (no result: MITF act)
COc1ccc(-c2cc3c(nn2)-c2ccccc2C3=O)cc1	LMP1 NFkB inh 51.6, LGR2 antag 94.1, TRPM1 prom inh 72.4, TWEAK Fn14 block 92.4, TROY NFkB inh 58.9
COc1cccc(NC(=O)N2C[C@@H](O)COC[C@@H]3O[C@@H](CC(=O)NCCCN4CCOCC4)CC[C@H]32)c1	none (no result: LMP1 NFkB inh, MITF act, TRPM1 prom inh, TWEAK Fn14 block, TROY NFkB inh)
CCc1ccc(OCC(=O)O/N=C(\N)c2ccncc2)cc1	none
c1ccc(-n2nnnc2Sc2ncnc3sc4c(c23)CCCC4)cc1	LGR2 antag 66, TRPM1 prom inh 63, TWEAK Fn14 block 100, TROY NFkB inh 73
CCCN1Cc2cccc(C(=O)N3CCN(c4cc(Cl)ccc4C)CC3)c2C1=O	none (no result: MITF act, LGR2 antag, TRPM1 prom inh)
COCC#Cc1cnc2c(c1)C(=O)N([C@@H](C)CO)C[C@H](C)[C@H](CN(C)C(=O)Nc1ccccc1OC)O2	none (no result: LMP1 NFkB inh, MITF act, TRPM1 prom inh, TWEAK Fn14 block, TROY NFkB inh)
C[C@H](CO)N1C[C@H](C)[C@@H](CN(C)C(=O)Nc2ccc(C(F)(F)F)cc2)Oc2ncc(C#C[C@@H](C)O)cc2C1=O	none (no result: LMP1 NFkB inh, MITF act, TRPM1 prom inh, TWEAK Fn14 block, TROY NFkB inh)
Cn1nc(C(=O)Nc2ccc3c(c2)OCCO3)cc1C(=O)O	TWEAK Fn14 block 72, TROY NFkB inh 61 (no result: LGR2 antag)
CCC(=O)N1CCc2nc(-c3ccccc3)sc2C1	MITF act 84
CCSc1nc2sc3c(c2c(=O)n1C1CCCCC1)CCN(C)C3	none (no result: LGR2 antag)
CC(C)n1cnc2cc(NCc3nc4ccccc4n3C)ccc21	TWEAK Fn14 block 60, TROY NFkB inh 67
O=C(NC(c1ccc(Cl)cc1)c1c(O)ccc2ccccc12)c1ccccc1 (stereo not given)	LGR2 antag inconclusive, TWEAK Fn14 block 66, TROY NFkB inh 52
O=C(c1cnn2c(C(F)(F)F)cc(-c3ccccc3)nc12)N1CCCc2ccccc21	none
COc1cccc(-c2nc(NCC3CCCO3)c3ccccc3n2)c1O (stereo not given)	none (no result: LGR2 antag)
CCOc1cc(/C=N/NC(=O)c2ccccc2-n2cccc2)ccc1O	LMP1 NFkB inh 70.6
COc1ccc2c3c([nH]c2c1)[C@@H](CO)N(C(=O)CN(C)C)CC31CN(Cc2ccncc2)C1	none (no result: LMP1 NFkB inh, MITF act, TRPM1 prom inh, TWEAK Fn14 block, TROY NFkB inh)
Oc1ccc(C[C@H]2CN([C@@H](Cc3ccc(O)cc3)CN3CCC[C@@H]3CN3C(=S)NC[C@@H]3Cc3ccccc3)C(=S)N2CC2CCCCCC2)cc1	TWEAK Fn14 block 61 (no result: LMP1 NFkB inh, MITF act, TRPM1 prom inh)
Cc1nc(SCC(=O)O)c2oc3ccccc3c2n1	none (no result: MITF act, LGR2 antag)
O=C(NCC[C@@H]1CC[C@@H](NC(=O)C2CCCCC2)[C@@H](CO)O1)c1cnccn1	none (no result: LMP1 NFkB inh, MITF act, TRPM1 prom inh, TWEAK Fn14 block, TROY NFkB inh)
COc1ccc2c3c(n(C)c2c1)[C@H](CO)N(CC1CC1)CC31CCN(C(=O)Nc2ccc(F)cc2F)CC1	none (no result: LMP1 NFkB inh, MITF act, TRPM1 prom inh, TWEAK Fn14 block, TROY NFkB inh)
CCN(CC)S(=O)(=O)c1cc(NC(=O)C(=O)c2c(-c3ccccc3)cc3ccccn23)ccc1C	TWEAK Fn14 block 61.7 (no result: LGR2 antag)
N=c1c(-c2nc3ccccc3[nH]2)cc(C(=O)c2cccs2)nn1-c1ccccc1	LMP1 NFkB inh 42 (no result: MITF act, LGR2 antag)
Cc1ccnc2c1ccc1ccccc12	none
COc1ccc2c3c(n(C)c2c1)[C@@H](CO)N(C(=O)CN(C)C)CC31CCN(Cc2cncnc2)CC1	none (no result: LMP1 NFkB inh, MITF act, TRPM1 prom inh, TWEAK Fn14 block, TROY NFkB inh)
C[C@H](CO)N1C[C@H](C)[C@H](CN(C)C(=O)C2CCCCC2)Oc2cc(-c3cccnc3)ccc2S1(=O)=O	none (no result: LMP1 NFkB inh, MITF act, TRPM1 prom inh, TWEAK Fn14 block, TROY NFkB inh)
N/C(=N\OC(=O)c1ccco1)c1ccccc1	MITF act 95 (no result: LGR2 antag)
CCOc1ccccc1NC(=O)N1CCCc2ccccc21	TROY NFkB inh 75
CCOC(=O)/C(C#N)=C/c1cc(C)n(-c2ccccc2)c1C	TWEAK Fn14 block 84, TROY NFkB inh 89 (no result: LGR2 antag)
CS(=O)(=O)c1cnc(-c2ccccc2)nc1Sc1ccc(F)cc1	none
CN1[C@@H]2c3ccc(-c4cccc(F)c4)c(=O)n3C[C@@H]2[C@@H](CO)[C@@H]1C(=O)NC1CCCCC1	none (no result: LMP1 NFkB inh, MITF act, TRPM1 prom inh, TWEAK Fn14 block, TROY NFkB inh)
Cc1ccsc1/C=N/NC(=O)Nc1ccccc1	MITF act 107
CC(OC(=O)/C(C#N)=C/c1ccc(N(C)C)cc1)C(=O)N(C)c1ccccc1 (stereo not given)	none
O=C1C(Oc2ccccc2)C(c2cccs2)N1Cc1ccc2c(c1)OCO2 (stereo not given)	none
COCC(=O)Nc1ccc2c(c1)OC[C@H](C)N(Cc1cccc(F)c1)C[C@H](C)[C@H](OC)CN(C)C2=O	none (no result: LMP1 NFkB inh, MITF act, TRPM1 prom inh, TWEAK Fn14 block, TROY NFkB inh)
C=CCNC(=O)C1CC1(c1cccc(C)c1)c1cccc(C)c1 (stereo not given)	none (no result: LMP1 NFkB inh, MITF act, TRPM1 prom inh)
Cc1ccsc1C(=O)OCC(=O)c1cc(C)n(C)c1C	LMP1 NFkB inh 51, LGR2 antag 71, TWEAK Fn14 block 84
COc1cc(O)cc(O)c1C(=O)/C=C/c1ccccc1	TWEAK Fn14 block 78 (no result: LGR2 antag)
CCN(CC)S(=O)(=O)c1cc(NC(=O)C2CCN(c3ncnc4sc(C)c(C)c34)CC2)ccc1Cl	TRPM1 prom inh 64, TWEAK Fn14 block 97, TROY NFkB inh 64
C[C@@H]1CN([C@@H](C)CO)C(=O)c2cc(C#CC3CC3)cnc2O[C@@H]1CN(C)C(=O)c1ccncc1	none (no result: LMP1 NFkB inh, MITF act, TRPM1 prom inh, TWEAK Fn14 block, TROY NFkB inh)
C[C@@H]1CN([C@@H](C)CO)C(=O)c2cc(-c3ccc(F)cc3)cnc2O[C@@H]1CN(C)CC1CC1	none (no result: LMP1 NFkB inh, MITF act, TRPM1 prom inh, TWEAK Fn14 block, TROY NFkB inh)
Cc1c(/C(O)=C2/C(=O)C(=O)N(Cc3cccnc3)C2c2ccccn2)cnn1-c1ccccc1 (stereo not given)	LGR2 antag 86.9, TWEAK Fn14 block 101.4, TROY NFkB inh 91.5
COc1ccc(NC(=O)Nc2ccc3c(c2)C(=O)N([C@@H](C)CO)C[C@@H](C)[C@H](CN(C)Cc2ccncc2)OCCCC[C@H](C)O3)cc1	none (no result: LMP1 NFkB inh, MITF act, TRPM1 prom inh, TWEAK Fn14 block, TROY NFkB inh)
Cc1noc2ncnc(Sc3ccc(Cl)cc3)c12	TWEAK Fn14 block 65 (no result: LGR2 antag)
CCc1cc(Cn2nc(-c3ccccc3C)cc2C(=O)O)on1	none
